The values that follow come from PubChem BioAssay AID1508623 (National Center for Advancing Translational Sciences (NCATS), 2021).

About 450 (0.94%) of roughly 48,000 compounds were called active. Inconclusive results (about 19%) are left out. The sample as a whole holds a higher share of actives than the screen did. A number with no mark means an inactive call. The call rests on the fitted dose curve; in most records, active means well fitted inhibition curve with a large enough effect; inconclusive means small, poorly fitted or top-dose-only effect; inactive means no such curve, though single readings can be large or run the other way.
Potency means the concentration at half of the fitted maximal effect.

The experiment in a line: Primary qHTS for Identification of Small Molecule Inhibitors of Huntingtin Promoter Activity. Further: nearly all actives have a fitted effect of over 50% in size. The conditions noted are these: HEK293 HTT promoter firefly luciferase reporter (activity 0% = vehicle and -100% = no light), 24 h; series mostly up to 57.5 µM; activity change, negative = inhibition: at the top concentration. An excerpt: Assay Provider: Russell L. Margolis M.D.
Department Neurology, Johns Hopkins University School of Medicine, Baltimore, MD
Huntington's Disease (HD) is a neurodegenerative disorder caused by a CAG repeat expansion in exon 1 of huntingtin (HTT). While there are currently no disease-modifying treatments for HD, recent efforts have focused on development of nucleotide-based therapeutics to lower HTT expression. As an alternative to siRNA or oligonucleotide methods, we hypothesized that suppression of HTT expression might be accomplished by small molecules that either (1) directly decrease HTT expression by suppressing HTT promoter activity or (2) indirectly decrease HTT expression by increasing the promoter activity of HTT-AS, the gene antisense to HTT that appears to inhibit expression of HTT.
We developed and employed a high throughput screen for modifiers of HTT and HTT-AS promoter activity using luminescent reporter HEK293 cells; of the 52,041 compounds tested, we identified 898 replicable hits. We used a rigorous stepwise approach to assess compound toxicity and the capacity of the compounds to specifically lower huntingtin protein in 5 different cell lines, including HEK293 cells, HD lymphoblastoid cells, mouse primary neurons, HD iPSCs differentiated into cortical-like neurons, and HD hESCs. We found no compounds which were able to lower huntingtin without lowering cell viability in all assays, though the potential efficacy of a few compounds at non-toxic doses could not be excluded.
SEQUENCE No. (1, 2, 3, etc.); […] (e.g., Cells, Incubation, Reagent, etc.); VALUE and DESCRIPTION.
1; Reagent; 4 uL; 2,500 Hek293 luciferase reporter cells per wells
3; Compound; 23 nL; Control inhibitor / compound library
5; Reagent; 2.5 uL; Firefly Luc reagent; Dual-Glo Luciferase Reporter Assay System (Promega)
6; Time; 10 min; room temperature incubation
7; Detection; Luminescence; FLuc
NOTES (numbers refer to sequence above)
1; High-throughput screening, measuring luminescence from a Hek293 luciferase reporter, was performed in 1,536 well white-walled tissue-culture treated plates. 2,500 cells were plated in 4 µL of Opti-MEM per well using a Multidrop Combi Reagent Dispenser (ThermoFisher).
2; Assay plates were cultured for 24 hours.
3; Control inhibitor (PTC124; final concentration of 50 uM) and compound library (at final concentrations of 460 nM - 57.5 uM) were added to the assay plate using the Kalypsis Pintool Robotic System equipped with 1536 pinheads.
4; Cells were then incubated for 24 hours at 37 degrees C prior to luminescence measurements.
5; In all cases, luminescence was measured using the Dual-Glo Luciferase Reporter Assay System (Promega) following the manufacturer's instructions.
6; Room temperature incubation.
7; Luminescence signal was obtained using the PerkinElmer ViewLux plate reader. Results were normalized to vehicle control (0% activity) and zero RLU (-100% activity).
Consider `CCc1ccccc1NC(=O)Cn1c(=O)n(CC2CCC(C(=O)NCCc3ccccc3)CC2)c(=O)c2ccccc21` (stereo unspecified), for which the “activity change, negative = inhibition” value was -7.23%.

Turning to `O=C(O)c1ccc(Cn2c(SCc3ccc(F)cc3)nc3ccncc32)cc1`, the “activity change, negative = inhibition” value is 4.54%.

With `Cc1c(C(=O)Nc2cccc(Cl)c2)oc2ccc(S(=O)(=O)N3CCOCC3)cc12`, the “activity change, negative = inhibition” value is -4.7%.

As for `Cc1ccc(Cl)cc1N1CCN(S(=O)(=O)c2cc3[nH]c(=O)c(=O)[nH]c3cc2C)CC1`, the “activity change, negative = inhibition” value was -8.72%.

On to `Cc1ccc(C)n1-c1nnc(N2CCC(C(=O)NCc3ccccc3Cl)CC2)s1`, for which the “activity change, negative = inhibition” value is -11.2%.

Regarding `Cc1c(C(=O)N(C)C)sc2c1c(=O)n(-c1ccc(F)cc1)c(=O)n2CC(=O)N(C)c1ccccc1`, the “activity change, negative = inhibition” value was -16.9%.

Consider `Cc1ccccc1-c1nc(CS(=O)(=O)CC(=O)NC(C)c2ccccc2)c(C)o1` (stereo unspecified), for which the “activity change, negative = inhibition” value is -27.7%.

As to `Cc1oc(-c2ccccc2F)nc1CN1CCC(C(=O)NCCc2ccc(Cl)cc2)CC1`, the “activity change, negative = inhibition” value was -11.4%.

For the compound `COc1ccc(-c2cccc(NS(=O)(=O)c3cc(C)c(OC)c(C)c3C)c2)nn1`, the Potency is 11.2 µM (active).

For `CC1CCN(c2nc3ccc(C(=O)N4CCN(c5ccccc5)CC4)cc3s2)CC1`, the Potency is 1.12 µM (active).

With `Cc1ccc(NC(=O)c2cc(S(=O)(=O)NCCC3=CCCCC3)ccc2F)cc1C`, the Potency is 28.2 µM (active).

For the compound `CCN1CCN(CCCNC(=O)c2cnn(-c3ccc(C)cc3C)c2C2CCN(C(=O)OC(C)(C)C)CC2)CC1`, the “activity change, negative = inhibition” value was -19.2%.

As to `O=C(Nc1cccc(-c2nc3ccccc3o2)c1)c1cccc(Br)c1`, the “activity change, negative = inhibition” value is -18.9%.

Consider `CC(=O)Nc1ccc(S(=O)(=O)N2CCN(c3ccccc3)CC2)cc1`, for which the “activity change, negative = inhibition” value was -26.9%.

Regarding `Cc1ccc(Oc2c(C(F)(F)F)oc3c(CN4CCCCC4)c(O)ccc3c2=O)cc1`, the “activity change, negative = inhibition” value is -41.6%.

Consider `Fc1ccc(C(Nc2ccc(Cl)c(C(F)(F)F)c2)c2nnc(-c3ccccc3)o2)cc1` (stereo unspecified), for which the “activity change, negative = inhibition” value was -35.9%.

In the case of `CCOc1ccc(OCC)c(Nc2nc3ccccc3n3nnnc23)c1`, the “activity change, negative = inhibition” value was -15.9%.

For the compound `COc1ccc2c(c1)C=C(C(=O)NCc1cc(Br)ccc1OC)CO2`, the “activity change, negative = inhibition” value is -23.7%.

Take `O=C(CCCn1c(=O)c2cccn2c2cccnc21)NCc1ccc(F)cc1`: the “activity change, negative = inhibition” value is 8.1%.

On to `CCCCCn1c(=O)[nH]c2cc(C(=O)Nc3cc(C)cc(C)c3)ccc2c1=O`, for which the “activity change, negative = inhibition” value is -2.81%.

For the compound `Cn1c(=O)n(Cc2c(F)cccc2Cl)c(=O)c2c1nc1n2CCN1c1ccc(F)cc1`, the “activity change, negative = inhibition” value was -1.17%.

Take `COc1ccc(NC(=O)c2ccco2)cc1NC(=O)COc1ccc(C)c(C)c1`: the “activity change, negative = inhibition” value is -38.4%.

In the case of `CCN(C(=O)Cn1c(=O)nc(-c2ccccc2)c2cc(Cl)ccc21)c1cccc(C)c1`, the “activity change, negative = inhibition” value is -4.22%.

On to `Cc1ccc2c(=O)c(C(=O)c3ccc(Cl)cc3)cn(CC(=O)NC3CCCCC3)c2n1`, for which the “activity change, negative = inhibition” value is 12.6%.

As to `COCCCNC(=O)CN1C(=O)CSc2ccc(S(=O)(=O)N3CCOCC3)cc21`, the “activity change, negative = inhibition” value is -9.25%.

As for `CCOc1ccccc1N(CC)C(=O)Nc1cn(C)c(=O)c2ccccc12`, the “activity change, negative = inhibition” value was -16.3%.

For the compound `CCOc1ccc(NC(=O)C(CC(C)C)N2Cc3ccccc3C2=O)cc1` (stereo unspecified), the “activity change, negative = inhibition” value is -25.6%.

Consider `Cc1cc(NC(=O)CSc2ncc(C(=O)Nc3ccc(Cl)cc3)c(=O)n2C)no1`, for which the “activity change, negative = inhibition” value is -1.72%.

Take `Cc1ccc(CSc2nc3cccnc3n2Cc2ccc(C(=O)NC3CC3)cc2)cc1`: the “activity change, negative = inhibition” value is 9.61%.

Take `CSc1ncc(C(=O)NCc2ccccc2Cl)c(C(F)(F)F)n1`: the “activity change, negative = inhibition” value is -7.35%.

For `CCOc1ccc(S(=O)(=O)c2cn(Cc3ccc(OC)cc3)c3ccc(F)cc3c2=O)cc1`, the “activity change, negative = inhibition” value is -19.5%.

Take `Cc1c(NC(=O)Nc2ccc(F)c(Cl)c2)c(=O)n(-c2ccccc2)n1C`: the “activity change, negative = inhibition” value is -12.5%.

With `COc1c(Cl)cc(Cl)cc1C(=O)Nc1cccc2cccnc12`, the “activity change, negative = inhibition” value was -11.6%.

Consider `Cc1c(CCNC(=O)c2ccc(C(F)(F)F)cc2)sc2nc(-c3ccc(F)cc3)nn12`, for which the “activity change, negative = inhibition” value is 4.17%.

As for `CC1CN(C(=O)N2CCC(C(=O)NCc3ccco3)CC2)c2cc(Cl)ccc2O1` (stereo unspecified), the “activity change, negative = inhibition” value was -15.5%.

`Cn1c(SCC(=O)N2CCCc3ccccc32)ncc(C(=O)Nc2ccc(F)cc2)c1=O`: the “activity change, negative = inhibition” value was -4.61%.

With `CCc1nn(CC(=O)NCC(C)c2ccccc2)c(=O)c2cc3occc3n12` (stereo unspecified), the “activity change, negative = inhibition” value is 1.38%.

Consider `COc1ccc(N2CCN(C(=O)c3cn(C)c4ccc(S(=O)(=O)N5CCOCC5)cc4c3=O)CC2)cc1`, for which the activity change, negative = inhibition is -18.7% [at 11.5 µM].

Turning to `CCc1ccc(CN(Cc2ccco2)C(=O)COc2ccc(Cl)c(C)c2)cc1`, the “activity change, negative = inhibition” value was -27.9%.

As to `Cc1ccc(Cl)cc1-n1ncc2c(N3CCC(C(N)=O)CC3)ncnc21`, the “activity change, negative = inhibition” value is -30.7%.

With `CCS(=O)(=O)N1CCc2cc(C(=O)NCc3ccc(C)cc3)ccc21`, the “activity change, negative = inhibition” value was -14.9%.

In the case of `CCCCNC(=O)CSc1nc2cc3c(cc2c(=O)n1CCCCCC(=O)NCc1ccc2c(c1)OCO2)OCO3`, the “activity change, negative = inhibition” value is -6.32%.

For `COc1cccc(-n2c(=O)c3c(C)c(C(=O)N(C)C)sc3n(Cc3cccc(C)c3)c2=O)c1`, the “activity change, negative = inhibition” value is -4.23%.

Regarding `O=C(c1ccc2c(c1)N(Cc1ccccc1)C(=O)c1ccccc1S2(=O)=O)N1CCCC1`, the “activity change, negative = inhibition” value was -7.16%.

On to `COC(=O)c1cc(NC(=O)c2sc3ccccc3c2Cl)cc(C(=O)OC)c1`, for which the “activity change, negative = inhibition” value was -2.04%.

`O=c1n(Cc2cccc(C(F)(F)F)c2)c2ccccc2c2nc(-c3ccccc3)nn12`: the “activity change, negative = inhibition” value is -9.87%.
